Experiment [1] is described as follows: qHTS assay to identify small molecule that activate the aryl hydrocarbon receptor (AhR) signaling pathway - cell viability counter screen (AID 743086).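 Also: HepG2 liver cells carrying the AhR DRE luciferase reporter; series mostly up to about 70 µM; nearly all actives have a fitted effect of over 45% in size.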 An outline of the steps:
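Cytotoxicity counter screen: CellTiter-Fluor signal (30 min, 37 C) in 4000 HepG2 cells/well carrying the DRE-luciferase reporter, following 24 h compound exposure at 37 C.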
For orientation: qHTS replaces the single test concentration by a dilution series.

Experiment [2] is described as follows: qHTS assay to identify small molecule antagonists of the peroxisome proliferator-activated receptor gamma (PPARg) signaling pathway - cell viability counter screen (AID 743194). Also: nearly all actives have a fitted effect of over 55% in size. Summed up:
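Viability was measured as CellTiter-Glo luminescence in GeneBLAzer PPARg UAS-bla HEK293H cells. These cells had been exposed 17 h at 37 C to compounds together with rosiglitazone at 50 nM final, with the beta-lactamase readout taken in the same wells.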

Experiment [3] can be described thus: qHTS assay for small molecule agonists of the antioxidant response element (ARE) signaling pathway (AID 743202; active = well fitted activation curve with a large enough effect in the signal ratio in the repeat runs, not every such curve was filed as active; the % refers to the signal ratio; also: potency is read from the fitted curve at half-maximal effect). An outline of the steps: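 After 16 hours of compound treatment at 37 C, HepG2 cells with a stably integrated ARE-driven beta-lactamase reporter were loaded 2 hours at room temperature with LiveBLAzer B/G FRET substrate and fluorescence intensity measured.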

The nature of experiment [4]: qHTS assay for small molecule agonists of the antioxidant response element (ARE) signaling pathway - cell viability counter screen (AID 743203; calls by dose curve; also: nearly all actives have a fitted effect of over 55% in size; also: potency is read from the fitted curve at half-maximal effect). Summed up:
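Parallel cytotoxicity read-out for the ARE-bla screen: HepG2 reporter cells, 16 hrs with compounds, then CellTiter-Glo luminescence.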

Experiment [5] can be described thus: qHTS assay for small molecule activators of the heat shock response signaling pathway - cell viability counter screen (AID 743209). Also: nearly all actives have a fitted effect of over 50% in size. Also: potency is read from the fitted curve at half-maximal effect. Summed up: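 To flag cytotoxic compounds, HSE-bla HeLa cells plated at 1500 cells/well were dosed for 5 h at 37 C, followed by the reporter FRET read and then CellTiter-Glo, with luminescence recorded 30 min after reagent addition.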

Experiment [6] can be described thus: qHTS assay for small molecule activators of the heat shock response signaling pathway (AID 743210; active = well fitted activation curve with a large enough effect in the signal ratio in the repeat runs, with a control signal flat, not every such curve was filed as active; the % refers to the signal ratio; also: series mostly up to about 63 µM). Summed up:
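Compound exposure lasted 5 h at 37 C in HeLa cells carrying a heat-shock-element-driven beta-lactamase reporter. Read-out: fluorescence intensity after 2.5 h room-temperature loading with LiveBLAzer B/G FRET substrate.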

Experiment [7] can be described thus: qHTS assay to identify small molecule agonists of the peroxisome proliferator-activated receptor delta (PPARd) signaling pathway - cell viability counter screen (AID 743211). Also: nearly all actives have a fitted effect of over 55% in size. An outline of the steps: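 Read-out: CellTiter-Glo luminescence, 30 min RT, measured in the same wells as the beta-lactamase reporter. Cells: GeneBLAzer PPAR delta UAS-bla HEK293H, 3000 cells/well, compound exposure 17 h at 37C.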

Experiment [8] addresses Peroxisome proliferator-activated receptor delta (Homo sapiens) (UniProt Q03181). Put plainly: qHTS assay to identify small molecule agonists of the peroxisome proliferator-activated receptor delta (PPARd) signaling pathway (AID 743212; calls by dose curve). Summed up: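 Beta-lactamase reporter readout: a ratiometric FRET signal from the LiveBLAzer substrate after 2 h at room temperature. Compound exposure at 37 °C in PPARδ-bla HEK293H cells driven by an upstream activator sequence.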

Experiment [9] in a line: qHTS assay to identify small molecule antagonists of the peroxisome proliferator-activated receptor delta (PPARd) signaling pathway - cell viability counter screen (AID 743213). Also: nearly all actives have a fitted effect of over 50% in size. An outline of the steps:
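PPARd-bla HEK293H cells (3000/well) got compound plus 300 nM L165041 agonist for 17 h at 37 C. Viability in the same wells came from CellTiter-Glo luminescence after 30 min at room temperature.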

The target of experiment [10] is Peroxisome proliferator-activated receptor delta (Homo sapiens) (UniProt Q03181). Put plainly: qHTS assay to identify small molecule antagonists of the peroxisome proliferator-activated receptor delta (PPARd) signaling pathway (AID 743215; active = well fitted inhibition curve with a large enough effect in the signal ratio in the repeat runs, not every such curve was filed as active; the % refers to the signal ratio;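 also: cells stimulated with agonist L165041 at 300 nM final during compound exposure; series mostly up to about 62 µM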). An outline of the steps: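 Screen format: qHTS, antagonist mode. HEK293H PPARd-bla cells received compound and 300 nM L165041 (final), 17 h, 37 C. Beta-lactamase detected via FRET substrate fluorescence, 2 h, room temperature.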
Peroxisome proliferator-activated receptor delta (Homo sapiens), sequence (Q03181 whole entry, looked up): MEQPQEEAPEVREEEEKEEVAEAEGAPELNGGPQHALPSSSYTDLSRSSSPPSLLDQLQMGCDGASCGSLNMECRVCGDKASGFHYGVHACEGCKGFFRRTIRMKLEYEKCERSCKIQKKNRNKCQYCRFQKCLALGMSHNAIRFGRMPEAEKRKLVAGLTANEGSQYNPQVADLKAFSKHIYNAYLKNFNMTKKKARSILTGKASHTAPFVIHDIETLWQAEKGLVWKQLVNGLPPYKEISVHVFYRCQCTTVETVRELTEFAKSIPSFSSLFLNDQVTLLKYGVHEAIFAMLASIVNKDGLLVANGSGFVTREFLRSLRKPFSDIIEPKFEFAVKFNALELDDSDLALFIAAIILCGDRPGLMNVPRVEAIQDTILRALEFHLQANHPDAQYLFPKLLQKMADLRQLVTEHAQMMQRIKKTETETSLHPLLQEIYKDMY

Experiment [11] has as its target Bile acid receptor (Homo sapiens) (UniProt Q96RI1). Description: qHTS assay to identify small molecule antagonists of the farnesoid-X-receptor (FXR) signaling pathway (AID 743217; active = well fitted inhibition curve with a large enough effect in the signal ratio in the repeat runs, not every such curve was filed as active; the % refers to the signal ratio). Summed up: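 Quantitative HTS, beta-lactamase reporter format: FXR-UAS-bla HEK 293T cells co-treated 16 h at 37 °C with compounds and 50 uM final chenodeoxycholic acid, then read by B/G FRET fluorescence.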

For experiment [12] the target is unchanged. Description: qHTS assay to identify small molecule agonists of the farnesoid-X-receptor (FXR) signaling pathway (AID 743220; active = well fitted activation curve with a large enough effect in the signal ratio in the repeat runs, not every such curve was filed as active; the % refers to the signal ratio). An outline of the steps:
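FXR-UAS-bla HEK 293T cells carrying a UAS-driven beta-lactamase reporter were plated for 5 h at 37C/5% CO2, then exposed to DMSO-dissolved Tox21 10K compounds for 16 h at 37C. A LiveBLAzer B/G FRET substrate was loaded for 2 h at room temperature before fluorescence reading.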

The nature of experiment [13]: qHTS assay to identify small molecule antagonists of the farnesoid-X-receptor (FXR) signaling pathway - cell viability counter screen (AID 743221; active = well fitted cell-killing curve with a large enough effect in the repeat runs, not every such curve was filed as active; also: nearly all actives have a fitted effect of over 50% in size). An outline of the steps: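 HEK 293T FXR-bla cells, 5 h pre-incubation; compound + CDCA 50 uM final, 16 h, 37 C; beta-lactamase FRET read first, then CellTiter-Glo luminescence, 30 min RT.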
Experiment [14] deals with Vitamin D3 receptor (Homo sapiens) (UniProt P11473). Put plainly: qHTS assay to identify small molecule agonists of the vitamin D receptor (VDR) signaling pathway (AID 743222; calls by dose curve). An outline of the steps:
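Using LiveBLAzer B/G FRET detection, agonism was scored in VDR-bla cells exposed overnight (16 h, 37C) to DMSO-dissolved compounds; substrate incubation was 2 h at room temperature.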

A short description of experiment [15]: qHTS assay to identify small molecule agonists of the vitamin D receptor (VDR) signaling pathway - cell viability counter screen (AID 743224). Also: nearly all actives have a fitted effect of over 50% in size. Also: potency is read from the fitted curve at half-maximal effect. An outline of the steps: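 Counter screen for cytotoxicity: VDR-bla cells at 2,000 cells/well, 16 h compound exposure, then CellTiter-Glo luminescence after the beta-lactamase measurement.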
A short description of experiment [16]: qHTS assay to identify small molecule agonists of the farnesoid-X-receptor (FXR) signaling pathway - cell viability counter screen (AID 743218). Also: nearly all actives have a fitted effect of over 45% in size. An outline of the steps: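 Same-well cytotoxicity check on FXR-UAS-bla HEK 293T cells: 5 h attachment, 16 h compound at 37 C, CellTiter-Glo luminescence read at room temperature after 30 min.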
For experiment [17], the target named is Vitamin D3 receptor (Homo sapiens) (UniProt P11473). Description: qHTS assay to identify small molecule antagonists of the vitamin D receptor (VDR) signaling pathway (AID 743223; active = well fitted inhibition curve with a large enough effect in the signal ratio in the repeat runs, not every such curve was filed as active; the % refers to the signal ratio). An outline of the steps: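 Beta-lactamase reporter read-out: FRET substrate fluorescence after 2 h at room temperature, following 16 h exposure of VDR-bla cells to test compound plus 3 nM (final) 1alpha,25-dihydroxyvitamin D3 agonist at 37C.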
Vitamin D3 receptor (Homo sapiens), sequence (P11473 whole entry, looked up): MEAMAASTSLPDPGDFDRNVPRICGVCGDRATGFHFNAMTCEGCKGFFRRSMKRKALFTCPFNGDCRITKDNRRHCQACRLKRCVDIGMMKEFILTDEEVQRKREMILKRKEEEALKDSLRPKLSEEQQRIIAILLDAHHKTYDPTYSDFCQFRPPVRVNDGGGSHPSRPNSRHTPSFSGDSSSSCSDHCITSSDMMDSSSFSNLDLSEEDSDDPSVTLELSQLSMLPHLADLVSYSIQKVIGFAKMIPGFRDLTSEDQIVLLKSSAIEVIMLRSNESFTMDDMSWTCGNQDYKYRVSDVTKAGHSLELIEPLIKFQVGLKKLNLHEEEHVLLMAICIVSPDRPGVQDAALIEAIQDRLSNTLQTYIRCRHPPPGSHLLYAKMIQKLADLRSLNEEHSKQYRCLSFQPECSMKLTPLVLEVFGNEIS

Experiment [18] addresses Peroxisome proliferator-activated receptor gamma (Homo sapiens) (UniProt P37231). Description: qHTS assay to identify small molecule agonists of the peroxisome proliferator-activated receptor gamma (PPARg) signaling pathway (AID 743094; active = well fitted activation curve with a large enough effect in the signal ratio in the repeat runs, not every such curve was filed as active; the % refers to the signal ratio; also: potency is read from the fitted curve at half-maximal effect). An outline of the steps: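 Fluorescence-based beta-lactamase readout in HEK293H PPARg UAS-bla cells after 17 h compound exposure (37C) and 1 h B/G FRET substrate incubation at room temperature.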

Experiment [19] has the same target. Description: qHTS assay to identify small molecule antagonists of the peroxisome proliferator-activated receptor gamma (PPARg) signaling pathway (AID 743191; calls by dose curve; also: nearly all actives have a fitted effect of over 30% in size; also: potency is read from the fitted curve at half-maximal effect). Summed up:
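Beta-lactamase reporter under UAS control in HEK293H PPARg-bla cells; compound treatment 17 h at 37C. Read-out: fluorescence intensity after 1 h room-temperature incubation with LiveBLAzer B/G FRET substrate.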

Where “and” joins values, the source holds several entries; their conditions need not be identical. Equal values may be shown once. Results filed as inconclusive are left out. Some structures have more than one record in an assay (separate samples or runs), and their calls can disagree. Calls of active or inactive are those of the source. Unless noted, calls follow the shape of the dose curve; as a rule, active = well fitted curve in the direction sought with a large enough effect in the repeat runs; inconclusive = weak or mixed curves; inactive = no such curve, though single readings can be large; an effect the other way counts as inactive or inconclusive.

Bile acid receptor (Homo sapiens), sequence (Q96RI1 whole entry, looked up): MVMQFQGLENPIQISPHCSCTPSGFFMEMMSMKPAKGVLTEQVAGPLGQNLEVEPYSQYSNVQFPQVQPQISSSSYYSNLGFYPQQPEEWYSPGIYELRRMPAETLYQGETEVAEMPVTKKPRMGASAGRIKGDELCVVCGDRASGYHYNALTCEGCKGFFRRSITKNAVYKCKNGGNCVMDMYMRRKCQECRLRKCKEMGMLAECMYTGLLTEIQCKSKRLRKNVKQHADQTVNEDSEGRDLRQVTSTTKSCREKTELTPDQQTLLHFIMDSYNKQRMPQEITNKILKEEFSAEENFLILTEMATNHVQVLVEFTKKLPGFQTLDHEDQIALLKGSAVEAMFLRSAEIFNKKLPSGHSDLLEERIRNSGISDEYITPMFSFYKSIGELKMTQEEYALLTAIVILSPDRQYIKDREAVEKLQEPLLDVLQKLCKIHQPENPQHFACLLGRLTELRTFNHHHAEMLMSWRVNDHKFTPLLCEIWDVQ
Peroxisome proliferator-activated receptor gamma (Homo sapiens), sequence (P37231 whole entry, looked up): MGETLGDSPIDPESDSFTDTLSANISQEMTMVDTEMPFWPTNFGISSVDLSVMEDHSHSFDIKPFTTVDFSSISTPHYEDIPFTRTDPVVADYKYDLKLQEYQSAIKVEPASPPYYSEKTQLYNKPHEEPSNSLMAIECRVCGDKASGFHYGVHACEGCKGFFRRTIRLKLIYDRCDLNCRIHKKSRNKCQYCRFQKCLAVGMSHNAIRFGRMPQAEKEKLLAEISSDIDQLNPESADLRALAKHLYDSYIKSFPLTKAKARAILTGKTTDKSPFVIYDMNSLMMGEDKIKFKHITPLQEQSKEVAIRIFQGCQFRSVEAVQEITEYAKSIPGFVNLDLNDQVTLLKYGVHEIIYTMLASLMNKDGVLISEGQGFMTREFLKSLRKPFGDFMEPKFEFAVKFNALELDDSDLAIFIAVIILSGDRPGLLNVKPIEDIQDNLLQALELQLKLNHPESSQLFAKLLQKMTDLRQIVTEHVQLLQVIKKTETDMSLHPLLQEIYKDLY

With `CN(C)c1nc(N(C)C)nc(N(C)C)n1`, the Potency entry in experiment [1], in experiment [2], in [3], in [4], in [5] and in experiment [6] was “inactive” throughout. Besides, the Potency result in experiment [7], in [9], in experiment [10], in experiment [11], in experiment [13] and in experiment [15] was “inactive” throughout. Also, the outcome in experiment [8], in [12] and in experiment [14] was inactive.
Turning to `O=C=Nc1ccc(Cc2ccc(N=C=O)cc2)cc1`, the Potency result in experiment [1], in experiment [2], in [4], in [5], in experiment [6] and in experiment [7] was “inactive” throughout. Moreover, the Potency entry in experiment [9], in experiment [10], in experiment [11], in experiment [16], in experiment [13] and in [15] was “inactive” each time. In addition, the compound was classed as inactive in [8], in [12] and in experiment [17].
On to `Cc1ncc[nH]1`, for which the Potency result in experiment [1], in experiment [18], in [19], in experiment [2], in [4] and in experiment [5] was “inactive” throughout. Besides, the Potency entry in [6], in [7], in experiment [9], in experiment [10], in experiment [11] and in experiment [13] was “inactive” each time. The Potency result in [15] is “inactive”. For the same compound, the compound was classed as inactive in experiment [8], in experiment [12], in experiment [14] and in [17].
`Cn1cnc([N+](=O)[O-])c1Sc1ncnc2nc[nH]c12`: the Potency entry in experiment [18], in experiment [2], in experiment [5], in experiment [7], in [9] and in experiment [10] was “inactive” in each case. Moreover, the Potency entry in [13] is “inactive”. The Potency in [4] was 0.382 µM (active). Further, in experiment [8], the compound was classed as inactive.
For `CC(C)Oc1ccc2c(=O)c(-c3ccccc3)coc2c1`, the Potency entry in experiment [1], in [18], in [19], in experiment [2], in [4] and in experiment [5] was “inactive” in each case. Moreover, the Potency result in experiment [6], in experiment [7], in experiment [9], in experiment [10], in experiment [11] and in experiment [13] was “inactive” throughout. Besides, the Potency entry in experiment [15] is “inactive”. Moreover, the compound was classed as inactive in experiment [8] and in [12].
Consider `Cc1cc2nc3c(=O)[nH]c(=O)nc-3n(C[C@H](O)[C@H](O)[C@H](O)CO)c2cc1C`, for which the Potency entry in experiment [2], in experiment [4], in experiment [5], in experiment [6], in experiment [7] and in experiment [9] was “inactive” each time. Besides, the Potency entry in experiment [10], in [11], in [16], in experiment [13] and in experiment [15] was “inactive” throughout. Further, the result in experiment [8] and in experiment [12] was inactive.
Regarding `O=c1oc(=O)c2cc3c(=O)oc(=O)c3cc12`, the Potency entry in experiment [1], in [18], in [19], in experiment [2], in experiment [4] and in experiment [5] was “inactive” each time. Besides, the Potency result in experiment [6], in experiment [7], in [9], in experiment [10], in experiment [13] and in [15] was “inactive” each time. Further, the call in [8] and in [17] was inactive.
`CCCc1c(OCCCCc2nn[nH]n2)ccc(C(C)=O)c1O`: the Potency result in experiment [1], in [2], in experiment [4], in [5], in experiment [6] and in experiment [7] was “inactive” in each case. In addition, the Potency result in experiment [9], in experiment [10], in experiment [11], in experiment [16], in experiment [13] and in experiment [15] was “inactive” throughout. Further, the Potency in experiment [18] is 2.19 µM (active); in experiment [19], 8.71 µM (active). Moreover, the call in experiment [12] was inactive.
As for `Cc1cccc(N(C)C(=S)Oc2ccc3ccccc3c2)c1`, the Potency result in experiment [1], in experiment [18], in experiment [2], in experiment [4], in [5] and in experiment [6] was “inactive” throughout. Also, the Potency entry in experiment [9], in [11], in [16], in experiment [13] and in experiment [15] was “inactive” in each case. The outcome in experiment [12] and in [14] was inactive.
`O=CCCCC=O`: the Potency result in [1], in experiment [2], in [4], in [6], in experiment [7] and in experiment [9] was “inactive” in each case. Besides, the Potency entry in experiment [10], in experiment [11], in [13] and in experiment [15] was “inactive” each time. Besides, the Potency entry in experiment [18] is “inactive and 53 µM (active)”; in [3], 52.5 µM (active) and inactive; in experiment [5], 47.2 µM (active) and inactive. The compound was classed as inactive in [8] and in experiment [12].
`CN(C)C(=N)N=C(N)N`: the Potency entry in [1], in experiment [2], in experiment [4], in experiment [5], in experiment [7] and in [9] was “inactive” each time. The Potency entry in experiment [13] and in experiment [15] was “inactive” in each case.
For `CC(=O)O[C@]1(C(C)=O)CC[C@H]2[C@@H]3C=C(Cl)C4=CC(=O)[C@@H]5C[C@@H]5[C@]4(C)[C@H]3CC[C@@]21C`, the Potency result in experiment [1], in experiment [18], in experiment [4], in [5], in experiment [6] and in [7] was “inactive” throughout. Further, the Potency entry in experiment [9], in experiment [10], in experiment [16] and in experiment [13] was “inactive” each time. Further, the Potency in experiment [3] is 30.6 µM (active); in experiment [15], 48.9 µM (active) and inactive. The outcome in [8] was inactive.
For `OC[C@H]1O[C@@H]2O[C@H]3[C@H](O)[C@@H](O)[C@@H](O[C@H]4[C@H](O)[C@@H](O)[C@@H](O[C@H]5[C@H](O)[C@@H](O)[C@@H](O[C@H]6[C@H](O)[C@@H](O)[C@@H](O[C@H]7[C@H](O)[C@@H](O)[C@@H](O[C@H]8[C@H](O)[C@@H](O)[C@@H](O[C@H]1[C@H](O)[C@H]2O)O[C@@H]8CO)O[C@@H]7CO)O[C@@H]6CO)O[C@@H]5CO)O[C@@H]4CO)O[C@@H]3CO`, the Potency entry in [1], in experiment [2], in experiment [4], in experiment [5], in [6] and in experiment [7] was “inactive” in each case. In addition, the Potency entry in experiment [9], in experiment [16], in experiment [13] and in [15] was “inactive” each time.
